{"source": "PubChem BioAssay (Tox21)", "note": "Values joined by “and” are separate entries in the source; they are usually repeats but may differ in a detail not shown here. Identical values can stand only once. Results filed as inconclusive are left out. A call without a number means that no potency is given here. More than one record can exist for a structure, and the calls need not agree. Active and inactive are the calls of the source. The call rests on the fitted dose curve; in most records, active means well fitted inhibition curve with a large enough effect in the repeat runs; inconclusive means weak or mixed curves; inactive means no such curve, though single readings can be large or run the other way. Potency means the concentration at half of the fitted maximal effect.", "data": [{"target": "Aromatase (Homo sapiens) (UniProt P11511)", "sequence (P11511 whole entry, looked up)": "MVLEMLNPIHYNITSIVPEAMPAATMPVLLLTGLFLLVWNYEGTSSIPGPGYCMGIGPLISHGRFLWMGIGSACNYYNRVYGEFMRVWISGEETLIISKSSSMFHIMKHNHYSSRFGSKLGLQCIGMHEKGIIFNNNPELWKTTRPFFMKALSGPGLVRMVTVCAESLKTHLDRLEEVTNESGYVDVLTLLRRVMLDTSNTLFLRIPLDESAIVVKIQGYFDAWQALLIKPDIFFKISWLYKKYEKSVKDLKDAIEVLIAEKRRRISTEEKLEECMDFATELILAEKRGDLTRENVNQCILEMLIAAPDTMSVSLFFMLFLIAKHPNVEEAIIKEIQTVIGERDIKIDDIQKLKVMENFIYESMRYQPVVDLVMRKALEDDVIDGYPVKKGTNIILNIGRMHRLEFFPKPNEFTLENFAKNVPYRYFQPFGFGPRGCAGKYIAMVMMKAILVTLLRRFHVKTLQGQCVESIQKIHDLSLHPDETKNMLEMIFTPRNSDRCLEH", "assay": "qHTS assay to identify aromatase inhibitors (AID 743083); further: nearly all actives have a fitted effect of over 55% in size", "conditions": "MCF-7 aro ERE, testosterone-driven ERE luciferase, 24 h; series mostly up to 70.3 µM", "values": [{"smiles": "CCNc1nc(Cl)nc(NCC)n1", "Potency": "inactive"}, {"smiles": "CCCCn1cc[n+](C)c1", "Potency": "inactive"}, {"smiles": "CCCCCCCCCCCCCC[P+](CCCCCC)(CCCCCC)CCCCCC", "Potency": "6.14 µM (active) and 3.89 µM (active) and 1.09 µM (active)"}, {"smiles": "O=C(O)C(Cl)(Cl)Cl", "Potency": "inactive"}, {"smiles": "Nc1ccc(-c2ccc(N)cc2)cc1", "Potency": "inactive and 1.92 µM (active)"}, {"smiles": "CC(=O)[O][Hg][c]1ccccc1", "Potency": "3.35 µM (active) and 1.36 µM (active) and 686 nM (active)"}, {"smiles": "CCOP(=S)(OCC)Oc1ccc2c(C)c(Cl)c(=O)oc2c1", "Potency": "inactive"}, {"smiles": "C1CCC(NC2CCCCC2)CC1", "Potency": "inactive"}, {"smiles": "O=C(O)CC(O)(CC(=O)O)C(=O)O", "Potency": "inactive"}, {"smiles": "Cc1cc(Cl)ccc1N", "Potency": "inactive"}, {"smiles": "C[C@]12CCC(=O)C=C1CC[C@@H]1[C@@H]2CC[C@]2(C)C(=O)CC[C@@H]12", "Potency": "inactive"}, {"smiles": "OCCOc1ccccc1", "Potency": "inactive"}, {"smiles": "COc1ccc(N)cc1", "Potency": "inactive"}, {"smiles": "O=C(O)c1nc(Cl)ccc1Cl", "Potency": "inactive"}, {"smiles": "CCCC[n+]1cccc(C)c1", "Potency": "inactive"}, {"smiles": "CCCC[N+]1(C)CCCC1", "Potency": "inactive"}, {"smiles": "COc1ccccc1N", "Potency": "inactive"}, {"smiles": "O=[N+]([O-])c1ccccc1O", "Potency": "inactive"}, {"smiles": "CCCC[n+]1ccccc1", "Potency": "inactive"}, {"smiles": "CCCCn1cc[n+](C)c1C", "Potency": "inactive"}, {"smiles": "Cc1cc(Cl)ccc1OCC(=O)O", "Potency": "inactive"}, {"smiles": "CC(Cl)(Cl)C(=O)O", "Potency": "inactive"}, {"smiles": "O=C(O)CCl", "Potency": "inactive"}, {"smiles": "CCCCCC[n+]1ccccc1", "Potency": "inactive"}, {"smiles": "Nc1ccc(Cl)cc1", "Potency": "inactive"}, {"smiles": "Cc1cc(-c2ccc(N)c(C)c2)ccc1N", "Potency": "inactive"}, {"smiles": "O=C(O)C(Cl)Cl", "Potency": "inactive"}, {"smiles": "CCC(=O)C(CC(C)N(C)C)(c1ccccc1)c1ccccc1", "note": "(stereo not given)", "Potency": "inactive"}, {"smiles": "COP(=O)(OC)OC=C(Cl)Cl", "Potency": "inactive"}, {"smiles": "CCC[N+]1(C)CCCCC1", "Potency": "inactive"}]}]}
